The list is not random: actives were taken first. Their share in the collection is about 11%.
Pf growth 48h: inhibits P. falciparum growth in the first generation, 48 h; P. falciparum luciferase growth in erythrocytes, 48 h; Potency, µM (doses to about 28.7 µM), for the others: at the highest dose activity change, negative = inhibition, usual class: inhibitors; actives 5.9% (n = 310,000); AID 504832
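Parasite viability was followed by luminescence of a genomically integrated firefly luciferase. Cultures held 0.1% parasitemia at 2% hematocrit (final), incubated under 5% CO2 at 37 C.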
AmpC detergent: AmpC beta-lactamase inhibition with detergent present. AmpC hydrolysis of nitrocefin, absorbance 480 nm, 0.01% Triton. Potency, µM (highest dose often 114 µM), for inactives: top-dose activity change, negative = inhibition, hits mostly inhibitors. actives 0.041% (n = 370,000);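 also: 0% = no-compound wells and -100% = no-enzyme wells; nearly all actives have a fitted effect of over 25% in size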
Target sequence (P00811 whole entry, looked up): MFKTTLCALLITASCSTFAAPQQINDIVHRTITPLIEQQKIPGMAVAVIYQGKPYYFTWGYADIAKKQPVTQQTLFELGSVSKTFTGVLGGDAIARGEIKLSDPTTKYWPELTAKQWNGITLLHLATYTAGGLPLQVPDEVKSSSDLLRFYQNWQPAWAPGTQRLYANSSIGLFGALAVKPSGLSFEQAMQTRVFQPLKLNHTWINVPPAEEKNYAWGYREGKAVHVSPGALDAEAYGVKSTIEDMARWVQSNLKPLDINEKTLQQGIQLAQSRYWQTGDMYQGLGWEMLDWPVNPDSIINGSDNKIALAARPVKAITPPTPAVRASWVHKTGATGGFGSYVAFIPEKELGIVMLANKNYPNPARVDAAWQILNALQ
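20 mM phosphate pH 7.0 + 0.01% (detergent screen) or 0.0001% Triton X-100; 5.3 nM AmpC reagent; cpd preinc 15 min RT; nitrocefin (800 uM stock) to start; A480 q20 s × 4 min; Activity was normalised to no-enzyme and no-compound control wells.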
AMA1-RON2 inh: disrupts binding of P. falciparum AMA1 to RON2 | actives 0.2% (n = 360,000) | AlphaScreen AMA1-biotinylated RON2 peptide binding | Potency, µM (doses to about 58.2 µM), for inactives: at the top dose activity change, negative = inhibition, most hits filed as inhibitors;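 also: 0% = vehicle wells and -100% = peptide control; nearly all actives have a fitted effect of over 45% in size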
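AMA1 (3D7) with his tag at 25 nM final met compounds first, then biotinylated RON2 peptide at 25 nM; detection used donor plus acceptor beads, 10 µg/mL apiece, read by AlphaScreen after 30 min at room temperature.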
Pf growth 96h: P. falciparum growth inhibition at 96 hours | Potency, µM (doses to about 28.7 µM), for the others: top-dose activity change, negative = inhibition, actives largely listed as inhibitors | actives 6.9% (n = 320,000) | AID 504834 | P. falciparum luciferase reporter growth, 96 h
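Readout is luminescence from an integrated firefly luciferase in P. falciparum. Red cells, 2% hematocrit and 0.05% parasitemia final, were cultured with compound through two parasite generations (96 hours) at 37 C, 5% CO2.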
AmpC inh no detg: blocks E. coli AmpC beta-lactamase in detergent-free assay; Potency, µM (doses to about 57.1 µM), without a hit: at the top dose activity change, negative = inhibition, actives largely listed as inhibitors; P00811; AmpC nitrocefin hydrolysis, absorbance 480 nm, 0.0001% Triton; actives 0.52% (n = 330,000);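 also: plate controls were no compound for no effect and no enzyme for full effect; nearly all actives have a fitted effect of over 20% in size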
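20 mM phosphate pH 7.0 + 0.01% (detergent screen) or 0.0001% Triton X-100; 5.3 nM AmpC reagent; cpd preinc 15 min RT; nitrocefin (800 uM stock) to start; A480 q20 s × 4 min; Activity was normalised to no-enzyme and no-compound control wells.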
HCV inhibitor: inhibitors of hepatitis C virus infection; Huh7.5.1 HCVcc-Cre infection, luciferase reporter, 44 h; Potency, µM (top dose mostly 41.8 µM), inactives show at the top dose activity change, negative = inhibition, most hits filed as inhibitors; actives 3.4% (n = 340,000); AID 651820
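Reporter virus HCVcc-Cre (~0.5 moi) infects cells exposed to compound; seeding density 1,000 cells/well with 4 h settling beforehand. Luminescence, 15 sec read, taken 44 h post-infection following a 15 min RT substrate incubation.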
* hit, by the source's call; u = inconclusive; x = no result shown; [ ] = remark or other dose. Calls follow the shape of the dose curve; as a rule, active = well fitted curve in the direction sought with a large enough effect; inconclusive = small, poorly fitted or top-dose-only effect, or another doubt; inactive = no such curve, though single readings can be large; an effect the other way counts as inactive or inconclusive. Unless noted, % is scaled to controls: 0 for no effect and ±100 for the full control effect; potency is read from the fitted curve at half-maximal effect.

SMILES	Pf growth 48h	AmpC detergent	AMA1-RON2 inh	Pf growth 96h	AmpC inh no detg	HCV inhibitor
Cc1ccccc1OCC(=O)Nc1ccc(C)c(S(=O)(=O)N2CCCCCC2)c1	u	u	12%	u	7%	u
O=C(Nc1ccc(-c2cn3ccsc3n2)cc1)C1CCCC1	48%	-3%	7%	14%	-17%	-27%
CCCn1cc(SCC(=O)Nc2ccc3c(c2)OCO3)c2ccccc21	u	u	-16%	10µM*	-26%	14µM*
COC(=O)c1ccc(C)c(NC(=O)CCSc2ccc(Cl)cc2)c1	-1%	3%	4%	-9%	-32%	u
Cc1ccc(-c2nnc(-c3ccccc3)c(N3CCOCC3)n2)cc1	-1%	-18%	-13%	u	3%	11µM*
Cc1cc(N/N=C/c2ccc(O)c(C)c2O)nc(-c2ccccc2O)n1	5.9µM*	-2%	70%	u	-39%	u
OCCC#Cc1ccc(CN2CCN(CCc3ccccc3)C(CCO)C2)cc1 (centres undefined)	u	-13%	-6%	8.3µM*	18%	4%
Cc1ccccc1-n1c2nc(=O)[nH]c(=O)c-2cc2c(Cl)cccc21	x	15%	x	x	x	x
C=Cc1ccc(CN2C(=O)N(c3ccc(C)c(C)c3)S(=O)(=O)c3ccccc32)cc1	x	-1%	x	x	x	x
C/C(=N\Nc1nccnc1Cl)c1ccc(Cl)c(Cl)c1	1%	u	5%	-25%	2%	-19%
COc1ccc(C2=NOC(Cn3nc(-c4ccccc4)cc3C(=O)NCc3cccs3)C2)cc1 (centres undefined)	x	x	10%	x	-15%	u
C[N+](C)(C)CC#CCN1CCCC1=O	x	x	7%	x	x	16%
COc1cccc(-c2sc3ccc(OC)cc3c2C#CC(C)(C)O)c1	u	-1%	-1%	u	86%	7.1µM*
CCCCCc1ccc(-c2ccc(C(=O)Oc3ccc(C(=O)OC)cc3)cc2)nc1	x	10%	x	x	x	x
O=C(CN1CCC(C(=O)c2ccc(F)cc2)CC1)Nc1ccccc1	u	-16%	-1%	u	36%	x
S=C1NC2(CCCCC2)Cc2ccccc21	u	u	-20%	12µM*	-21%	2%
Cc1cccc(Cn2cc(C(=O)Nc3ccc(F)c(C(F)(F)F)c3)ccc2=O)c1	x	17%	x	x	x	x
COC(=O)c1cc2ccccc2c(-c2c(OC)c(C(=O)OC)cc3ccccc23)c1OC	u	u	-11%	12µM*	109%	10µM*
COc1ccccc1N1CCN(c2nc(C)cc(C)c2C#N)CC1	4%	2%	4%	8.3µM*	68%	-24%
COc1cc(NC(=S)NC(=O)c2ccc(C(C)(C)C)cc2)ccc1NC(=O)c1cccs1	u	-11%	7%	u	-16%	u
OC(CNC1CCCCCC1)COc1cccc2ccccc12 (centres undefined)	1.7µM*	0%	-29%	2.1µM*	-1%	u
CCOC(=O)C1(CCc2ccccc2)CCN(Cc2ccc(NC(C)=O)cc2)CC1	u	u	8%	4.1µM*	28%	1%
CCSc1nnc2c(n1)OC(c1ccc(OC)cc1OC)N(C(C)=O)c1ccccc1-2 (centres undefined)	x	-2%	x	x	x	x
CC(=O)c1ccc(N2CCN(c3ncnc4onc(-c5ccc(Cl)cc5)c34)CC2)cc1	x	5%	x	x	x	x
O=C1CC(N2CCCc3ccccc32)C(=O)N1c1ccccc1 (centres undefined)	16%	u	-8%	12µM*	-7%	-1%

Screening results as filed in PubChem BioAssay.
